For 9 molecules, growth results are on record in PubChem BioAssay (NCI).

About 83,000 compounds went through this panel and 20% of them were active in at least one assay; those are over-represented in the sample as a whole.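 Step 1: grow cells in 96-well plates. Step 2: add test compound at a single concentration. Step 3: incubate 48 h. Step 4: record percent growth.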 Unmarked numbers belong to inactive results. Activity calls are given as the source filed them. How the source made its calls: active means growth percent below 10; inactive means the rest.

Some test systems named below: HCT-15 colon; HT29 colon; SNB-75 CNS; SNB-19 CNS; U251 CNS; PC-3 prostate; UACC-62 melanoma; LOX IMVI melanoma; SK-MEL-28 melanoma; SK-MEL-2 melanoma; EKVX NSCLC; SN12C renal; UO-31 renal; TK-10 renal; ACHN renal; CAKI-1 renal; A498 renal; CCRF-CEM leukemia; MOLT-4 leukemia.
Common to all, as to assay: NCI-60 one-dose screen, 48 h (100 = growth as untreated, 0 = no growth, -100 = all killed)
Settings in all cases: 10 µM unless noted

In the case of `COC(=O)CCC/C=C\C[C@H]1C=CC(=O)/C1=C/C[C@@H](O)CCc1cccc(C(F)(F)F)c1`, the growth in the assay with HCT-15 colon is -5.76% (active); in the assay on HT29 colon, -30.6% (active); in the assay on SNB-75 CNS, 97.9%; in the assay on SNB-19 CNS it was 4.49% (active); in the assay on U251 CNS, -84.3% (active); with PC-3 prostate it was -39% (active). The growth was -60% (active) with UACC-62 melanoma; -64.2% (active) in the assay with LOX IMVI melanoma; -45.9% (active) with SK-MEL-28 melanoma; -5.48% (active) in the assay on SK-MEL-2 melanoma; 6.52% (active) in the assay with EKVX NSCLC; -36% (active) with SN12C renal. Further, the growth with UO-31 renal is -92.5% (active); in the assay with TK-10 renal, -3.59% (active); in the assay with ACHN renal it was -87.2% (active); with CAKI-1 renal, 12.6%; in the assay with A498 renal, -26.7% (active); in the assay on CCRF-CEM leukemia, -6% (active). For the same molecule, the growth in the assay on MOLT-4 leukemia is -14.2% (active).

For the molecule `Cc1[nH]c(C(=O)Nc2ccc(C(=O)NCCN)cc2OC(C)C)c(Cl)c1Cl`, the growth was 34.3% with HCT-15 colon; 2.87% (active) with HT29 colon; 78.4% in the assay on SNB-75 CNS; 52% in the assay on SNB-19 CNS; -21.4% (active) in the assay with U251 CNS; 45% in the assay on PC-3 prostate. The growth is 84% in the assay with UACC-62 melanoma; -95.1% (active) in the assay on LOX IMVI melanoma; 70.9% with SK-MEL-28 melanoma; 98.6% in the assay on SK-MEL-2 melanoma; 87.6% in the assay with EKVX NSCLC; 48.1% with SN12C renal. Besides, the growth in the assay on UO-31 renal is 57.1%; in the assay with TK-10 renal it was -21.6% (active); with ACHN renal, 40.7%; in the assay with A498 renal, 67.4%; in the assay with CCRF-CEM leukemia it was -10.5% (active); in the assay with MOLT-4 leukemia it was -27.7% (active).

For `Fc1cc2c(cc1Cl)N(c1ncnc3ccc(-c4cnc5cnccn45)cc13)CC2`, the growth is 99.1% with HCT-15 colon; 87.9% in the assay with HT29 colon; 69.2% in the assay on SNB-75 CNS; 86.2% with SNB-19 CNS; 91.1% with U251 CNS; 81.9% with PC-3 prostate. The growth is 80.5% in the assay on UACC-62 melanoma; 97.1% in the assay with SK-MEL-28 melanoma; 102% in the assay on SK-MEL-2 melanoma; 63.4% with EKVX NSCLC; 79.3% in the assay on SN12C renal; 42.1% in the assay with UO-31 renal. Also, the growth in the assay on TK-10 renal was 96.9%; in the assay on ACHN renal, 60.4%; in the assay on CAKI-1 renal, 62.8%; with A498 renal, 45.6%; in the assay with CCRF-CEM leukemia, 108%; in the assay with MOLT-4 leukemia it was 98.9%.

In the case of `C=C1CC[C@@]2(C#N)[C@H]3[C@H](CC[C@@H]2C)[C@@H](C)C[C@@H](CC(C)(C)C#N)[C@H]13`, the growth in the assay on HCT-15 colon was 43.6%; in the assay with HT29 colon, 46.8%; in the assay on SNB-75 CNS it was 44.6%; with SNB-19 CNS, 56.4%; in the assay with U251 CNS, 46.4%; in the assay with PC-3 prostate, 23.2%. Also, the growth was 43.5% in the assay on UACC-62 melanoma; 26.6% with LOX IMVI melanoma; 60.3% in the assay with SK-MEL-28 melanoma; 61.3% in the assay on SK-MEL-2 melanoma; 32.9% in the assay with EKVX NSCLC; 60.7% in the assay on SN12C renal. In addition, the growth was 14% in the assay with UO-31 renal; 50.6% with TK-10 renal; 28% in the assay with ACHN renal; 19% in the assay with CAKI-1 renal; 22% in the assay with CCRF-CEM leukemia; 29.3% in the assay on MOLT-4 leukemia.

Take `COc1cc(C)c(Cc2cnc(N)nc2N)cc1OC`: the growth is 113% with HCT-15 colon; 109% in the assay with HT29 colon; 104% in the assay on SNB-75 CNS; 98.9% in the assay on SNB-19 CNS; 97.7% in the assay on U251 CNS; 94.3% in the assay on PC-3 prostate. The growth with SK-MEL-28 melanoma was 118%; in the assay on EKVX NSCLC, 100%; with SN12C renal it was 105%; in the assay with UO-31 renal it was 88.4%; in the assay on TK-10 renal, 116%; in the assay with ACHN renal, 96.6%. Besides, the growth was 97.8% with CAKI-1 renal, 107% in the assay on A498 renal and 108% in the assay with CCRF-CEM leukemia.

Regarding `CCCCCCCCCCCCCCCCCCOc1ccccc1CCCOP(=O)(O)OCC[N+](C)(C)C`, the growth with HCT-15 colon is 51.3%; in the assay with HT29 colon, 12.7%; with SNB-75 CNS, 83.3%; in the assay on SNB-19 CNS, 33.7%; with U251 CNS, 39.4%; in the assay on PC-3 prostate it was 0.281% (active). The growth in the assay on UACC-62 melanoma was 55.7%; in the assay on LOX IMVI melanoma, 58.1%; in the assay on SK-MEL-28 melanoma it was 93.1%; with SK-MEL-2 melanoma it was 102%; in the assay with EKVX NSCLC, 74.1%; with SN12C renal it was 60.9%. For the same molecule, the growth in the assay on UO-31 renal is 68.5%; with TK-10 renal, 1.65% (active); with ACHN renal, 84.5%; in the assay on CAKI-1 renal it was 43.4%; in the assay on CCRF-CEM leukemia it was 34%; in the assay with MOLT-4 leukemia, 33.7%.

Consider `COc1cccc(Oc2ccccc2NC(=O)CNC(=O)c2cccc3ccccc23)c1`, for which the growth in the assay with HCT-15 colon was 17.8% [5 µM]; with HT29 colon it was 6.01% [5 µM] (active); in the assay with SNB-75 CNS, 28% [5 µM]; with SNB-19 CNS, 41.7% [5 µM]; in the assay with U251 CNS it was 23.2% [5 µM]; in the assay on PC-3 prostate it was 26.2% [5 µM]. Also, the growth in the assay with UACC-62 melanoma is 16.1% [5 µM]; in the assay with SK-MEL-28 melanoma it was 57.5% [5 µM]; with SK-MEL-2 melanoma, 30% [5 µM]; with EKVX NSCLC, 35.3% [5 µM]; in the assay on SN12C renal it was 31.4% [5 µM]; with UO-31 renal, 39.8% [5 µM]. The growth with TK-10 renal was 58.5% [5 µM]; in the assay with ACHN renal it was 33.7% [5 µM]; with A498 renal, -16.3% [5 µM] (active); with CCRF-CEM leukemia, 15.4% [5 µM]; in the assay with MOLT-4 leukemia it was 12.3% [5 µM].

With `COc1cccc(-c2nc(-c3ccc(NC(=O)C(C)C)cc3)[nH]c2-c2ccnc(Br)c2)c1`, the growth was 7.17% (active) with HCT-15 colon; 23% in the assay with HT29 colon; 10.5% with SNB-75 CNS; 44.6% in the assay with SNB-19 CNS; 32% with U251 CNS; 18.7% in the assay on PC-3 prostate. The growth with UACC-62 melanoma was 37.1%; in the assay on LOX IMVI melanoma it was 15.2%; in the assay on SK-MEL-28 melanoma, 47%; in the assay with SK-MEL-2 melanoma, 22%; with EKVX NSCLC, 45.1%; in the assay on SN12C renal it was 61.7%. Also, the growth in the assay with UO-31 renal is 12.1%; in the assay with TK-10 renal, 54%; with ACHN renal it was 28.8%; in the assay with CAKI-1 renal, 36.2%; in the assay on A498 renal, 2.23% (active); with CCRF-CEM leukemia, 21.8%. For the same molecule, the growth with MOLT-4 leukemia is 14.3%.

Take `COc1ccc(C2C(N)=NNC2c2cccc(O)c2)cc1` (stereo unspecified): the growth is 102% with HCT-15 colon; 104% in the assay on HT29 colon; 84.7% in the assay with SNB-75 CNS; 81.3% in the assay with SNB-19 CNS; 93.6% in the assay on U251 CNS; 95.6% in the assay with PC-3 prostate. For the same molecule, the growth in the assay on UACC-62 melanoma was 91.2%; in the assay on LOX IMVI melanoma, 97.7%; with SK-MEL-28 melanoma, 108%; in the assay on SK-MEL-2 melanoma, 87.6%; with EKVX NSCLC, 95.5%; with SN12C renal, 96.4%. Also, the growth with UO-31 renal was 83.7%; with TK-10 renal it was 122%; with ACHN renal it was 106%; in the assay on CAKI-1 renal, 88.7%; in the assay on A498 renal, 126%; with CCRF-CEM leukemia, 105%. In the assay on MOLT-4 leukemia, the growth was 96.7%.
